# Measurements: the supplement of paper PMC12350171
# Where a name gives a salt, the structure may show the parent alone. Unmarked numbers belong to inactive results.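 Rule for the calls: active = AUC significantly below DMSO controls by Student t-fit with adjusted P under 0.01; inactive = not significantly reduced.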
# Tested on: Haemophilus parainfluenzae
# Assay: growth AUC normalised to DMSO control (fraction of control); higher = less growth inhibition, active = hit call of the paper
# Details: 20 µM
# Outline: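 Pathogens passaged twice anaerobically were inoculated at a starting OD578 of 0.01 into pre-reduced mGAM plates with drug at 20 μM and 1% DMSO, sealed with breathable membranes. Haemophilus parainfluenzae medium was supplemented with hemin and NAD. OD578 was read hourly for 24 h, with three biological replicates. Growth-curve AUC was computed by the trapezoidal rule up to the exponential-to-stationary transition and normalised to DMSO controls on the same plate.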
row,Compound,growth AUC normalised to DMSO control
1,CC#C[C@]1(O)CC[C@H]2[C@@H]3CCC4=CC(=O)CCC4=C3[C@@H](c3ccc(N(C)C)cc3)C[C@@]21C [Mifepristone],0.994
2,CC[C@H]1OC(=O)[C@H](C)[C@@H](O[C@H]2C[C@@](C)(OC)[C@@H](O)[C@H](C)O2)[C@H](C)[C@@H](O[C@@H]2O[C@H](C)C[C@H](N(C)C)[C@H]2O)[C@](C)(O)C[C@@H](C)CN(C)[C@H](C)[C@@H](O)[C@]1(C)O [Azithromycin],0.0436 (active)
3,CC(C)(C)NC[C@H](O)c1ccc(O)c(CO)c1 [Levalbuterol hydrochloride],0.993
4,N[C@@H]1CONC1=O [D-cycloserine],1.04
5,CCOC(=O)OC(C)OC(=O)[C@@H]1N2C(=O)[C@@H](NC(=O)[C@H](N)c3ccccc3)[C@H]2SC1(C)C (some centres undefined) [Bacampicillin hydrochloride],0.0618 (active)
6,CC(=O)[C@H]1CC[C@H]2[C@@H]3C[C@H](C)C4=CC(=O)CC[C@]4(C)[C@H]3[C@@H](O)C[C@]12C [Medrysone],0.955
7,CN(C)CCCN1c2ccccc2CCc2ccccc21 [Imipramine hydrochloride],0.923
8,O=C(C1CCCCC1)N1CC(=O)N2CCc3ccccc3C2C1 (centres undefined) [Praziquantel],1.04
9,O=C(Nc1ccccc1)OCC(CN1CCCCC1)OC(=O)Nc1ccccc1 (centres undefined) [Diperodon hydrochloride],1.02
10,CC(=O)O[C@]1(C(C)=O)CC[C@H]2[C@@H]3C=C(Cl)C4=CC(=O)CC[C@]4(C)[C@H]3CC[C@@]21C [Chlormadinone acetate],1.01
11,C[C@]12CC[C@@H]3c4ccc(O)cc4CC[C@H]3[C@@H]1CCC2=O [Estrone],0.966
12,C[C@H]1O[C@@H](O[C@H]2[C@@H](O)C[C@H](O[C@H]3[C@@H](O)C[C@H](O[C@H]4CC[C@@]5(C)[C@H](CC[C@@H]6[C@@H]5C[C@@H](O)[C@]5(C)[C@@H](C7=CC(=O)OC7)CC[C@]65O)C4)O[C@@H]3C)O[C@@H]2C)C[C@H](O)[C@@H]1O [Digoxin],0.979
13,Clc1ccc(C(Cn2ccnc2)OCc2csc3c(Cl)cccc23)c(Cl)c1 (centres undefined) [Sertaconazole nitrate],1.07
14,Cc1c(C)c2c(c(C)c1O)CCC(C)(COc1ccc(CC3SC(=O)NC3=O)cc1)O2 (centres undefined) [Troglitazone],0.984
15,COc1ccc2cc(CCC(C)=O)ccc2c1 [Nabumetone],0.997
16,OCCN1CCN(CCCN2c3ccccc3Sc3ccc(Cl)cc32)CC1 [Perphenazine],0.924
17,c1ccc(CN(CC2=NCCN2)c2ccccc2)cc1 [Antazoline hydrochloride],1.01
18,CC(C)(C)NCC(O)c1ccc(O)c(CO)c1 (centres undefined) [Salbutamol],0.895
19,O=C(CCCN1CC=C(n2c(=O)[nH]c3ccccc32)CC1)c1ccc(F)cc1 [Droperidol],0.995
20,CCN1CCN(C(=O)N[C@@H](C(=O)N[C@@H]2C(=O)N3[C@@H]2SC(C)(C)[C@@H]3C(=O)O)c2ccccc2)C(=O)C1=O [Piperacillin sodium salt],0.0495 (active)

row,Compound,growth AUC normalised to DMSO control
1,C[C@@H](O[C@H]1OCCN(Cc2n[nH]c(=O)[nH]2)[C@H]1c1ccc(F)cc1)c1cc(C(F)(F)F)cc(C(F)(F)F)c1 [Aprepitant],0.941
2,COc1ccc(OC)c(C(O)CNC(=O)CN)c1 (centres undefined) [Midodrine hydrochloride],1.02
3,C#CCN(C)CCCOc1ccc(Cl)cc1Cl [Clorgyline hydrochloride],0.943
4,COc1ccc2cc([C@@H](C)C(=O)O)ccc2c1 [(R) Naproxen sodium salt],1.1
5,COc1ccc(/C=C/C(=O)Nc2ccccc2C(=O)O)cc1OC [Tranilast],1.01
6,COc1ccc(C(=O)NCc2ccc(OCCN(C)C)cc2)cc1OC [Itopride],0.993
7,CCN(CC)CC(=O)Nc1c(C)cccc1C [Lidocaine hydrochloride],1.02
8,CN(C)CCOC(=O)C(c1ccccc1)C1(O)CCCC1 (centres undefined) [Cyclopentolate hydrochloride],1.04
9,CC(C)(CO)[C@@H](O)C(=O)NCCCO [(D)-Panthenol],0.991
10,CN1CCCN=C1/C=C/c1cccc(O)c1 [Oxantel pamoate],0.916
11,CNCC(O)c1ccc(O)c(O)c1 (centres undefined) [Racepinephrine hydrochloride],1.06
12,C=C1c2cccc(O)c2C(O)=C2C(=O)[C@]3(O)C(O)=C(C(N)=O)C(=O)[C@@H](N(C)C)[C@@H]3[C@@H](O)[C@H]12 [Methacycline hydrochloride],0.0347 (active)
13,CN1Cc2c(N)cccc2C(c2ccccc2)C1 (centres undefined) [Nomifensine maleate],0.915
14,Cc1cc(N)c2ccccc2[n+]1CCCCCCCCCC[n+]1c(C)cc(N)c2ccccc21 [Dequalinium dichloride],0.907
15,CCN(CCCCOC(=O)c1ccc(OC)c(OC)c1)C(C)Cc1ccc(OC)cc1 (centres undefined) [Mebeverine hydrochloride],1.03
16,C[C@@](Cc1ccc(O)c(O)c1)(NN)C(=O)O [Carbidopa],0.996
17,COc1cc(C)nc(-n2nc(C)cc2OC)n1 [Epirizole],0.999
18,CO[C@@]1(NC(=O)CSCC#N)C(=O)N2C(C(=O)O)=C(CSc3nnnn3C)CS[C@@H]21 [Cefmetazole sodium salt],0.0246 (active)
19,OC(CCN1CCCCC1)(c1ccccc1)C1CC2C=CC1C2 (centres undefined) [Biperiden hydrochloride],0.95
